Screens (PubChem)
Sampled rows, rich in hits. Any-hit rate of the full collection: about 2.4%.
Cruzain inh Det – cruzain (T. cruzi) inhibition with detergent; P25779; purified cruzain, Z-FR-AMC fluorescence, 0.01% Triton; Potency, µM, actives largely listed as inhibitors; 0.43% of 200,000 active; further: nearly all actives have a fitted effect of over 40% in size
Target sequence (P25779 123-467 limits assumed): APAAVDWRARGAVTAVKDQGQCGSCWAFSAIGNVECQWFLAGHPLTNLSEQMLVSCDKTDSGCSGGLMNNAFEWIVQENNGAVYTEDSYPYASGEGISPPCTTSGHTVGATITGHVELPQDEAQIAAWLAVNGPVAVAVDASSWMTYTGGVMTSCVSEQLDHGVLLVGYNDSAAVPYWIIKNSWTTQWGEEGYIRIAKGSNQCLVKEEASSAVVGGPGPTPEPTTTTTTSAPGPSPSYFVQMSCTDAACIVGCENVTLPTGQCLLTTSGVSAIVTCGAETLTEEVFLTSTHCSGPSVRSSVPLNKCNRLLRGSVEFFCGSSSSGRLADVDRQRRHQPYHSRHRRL
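15 min RT preincubation of 1.5 nM cruzain with compound, then 2 uM Z-FR-AMC added; kinetic AMC fluorescence, 60 s delta. Triton X-100 0.01%, pH 5.5.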
Cruzain inh noDet – inhibitors of Trypanosoma cruzi cruzain without detergent. Potency, µM, hits mostly inhibitors. purified cruzain, Z-FR-AMC fluorescence, no detergent. 2.3% of 200,000 active. AID 1476. P25779; further: nearly all actives have a fitted effect of over 40% in size
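Purified cruzain at 1.5 nM, pre-incubated 15 min with compound at room temperature in 100 mM sodium acetate pH 5.5, 5 mM DTT, 0.00005% Triton X-100. Reaction started with 2 uM Z-FR-AMC; AMC fluorescence increase over 60 s gives rate.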
Large screens that a line does not name were inactive. The call rests on the fitted dose curve; in most records, active means well fitted curve in the direction sought with a large enough effect; inconclusive means small, poorly fitted or top-dose-only effect, or another doubt; inactive means no such curve, though single readings can be large; an effect the other way counts as inactive or inconclusive.

CC(C)Cn1c(=O)c(C(=O)NCc2ccccn2)c(O)c2ccccc21	Cruzain inh noDet inconclusive
O=C(OCC(=O)c1ccc(Cl)cc1Cl)c1ccc2c(c1)C(=O)N(c1cccc3ncccc13)C2=O	Cruzain inh noDet 20µM
CCc1ccccc1N1CSC2=C(C#N)C(c3ccccc3F)CC(=O)N2C1 (stereo not given)	Cruzain inh noDet 25µM
CCOC(=O)C(C)(C)N(Cc1ccc(Cl)cc1)S(=O)(=O)c1ccc(Cl)c([N+](=O)[O-])c1	none
Cc1ccc(-n2c(SCC(=O)NCc3ccc(F)cc3)nc3c([nH]c4ccccc43)c2=O)cc1	Cruzain inh noDet 16µM
Cc1ccc(NC(=O)CSc2nc3c(c(=O)[nH]2)CCC3)cc1C	Cruzain inh noDet inconclusive
COc1ccc(Cl)cc1C(=O)CSc1nc(N)cc(N)n1	none
Cc1cc(Br)c(Cl)cc1NC(=O)CN1C(=O)C2C3CC(c4ccccc4)C(C3)C2C1=O (stereo not given)	Cruzain inh noDet 13µM
CC(=O)N=c1sc2cc(C)ccc2n1C	none
COc1ccc(C2CC(c3ccccc3)=NN2C(=O)COC(=O)C2CC2)cc1 (stereo not given)	none
CC1CCc2cc(F)ccc2N1C(=O)CSc1nnc2c3cc(F)ccc3n(C)c2n1 (stereo not given)	none
Cc1cc2nc(/N=C(\N)NC(=O)N3c4ccccc4Sc4ccccc43)nc(C)c2cc1C	Cruzain inh noDet 16µM
CCOC(=O)c1sc(NC(=O)CSc2nc3ccccc3s2)c(C(=O)OCC)c1C	Cruzain inh noDet 20µM
O=C(NCCC1=CCCCC1)c1ccc2c(c1)N(Cc1ccc(F)cc1)C(=O)c1ccccc1S2(=O)=O	Cruzain inh noDet inconclusive
COc1ccc(COc2cc(-c3cccc(OC)c3)nc3ccc(NC(=O)c4ccccc4)cc23)cc1	Cruzain inh noDet 7.9µM
Cc1ccc(-c2nc(S(=O)(=O)c3ccc(C)cc3)c(SCC(=O)c3ccccc3)o2)cc1	Cruzain inh noDet 16µM
Cc1cc(C)cc(C(=O)NC(=S)Nc2ccc(-c3cc4ccccc4oc3=O)cc2)c1	Cruzain inh noDet 10µM
CCOC(=O)N1CCc2c(sc3c2c(=O)n(CCc2ccccc2)c(=O)n3CC(=O)Nc2ccc(C)cc2)C1	none
COc1ccc(C(=O)Nc2ccc(C)cc2C(=O)c2ccccc2)cc1	none
CCN(CC)c1ccc(/C=N/NC(=O)Cc2nnc(NC(=O)Nc3ccccc3)s2)cc1	Cruzain inh noDet inconclusive
CCOc1ccc(CNC(=O)CCCn2nc(C)c3sc4ccccc4c3c2=O)cc1	Cruzain inh noDet 20µM
COc1cccc(Nc2nc(-c3sc(N)nc3C)cs2)c1	Cruzain inh Det inconclusive, Cruzain inh noDet 12.6µM
Cc1cc(=O)oc2ccc(OC(=O)c3cccc(S(=O)(=O)N4CCOCC4)c3)cc12	Cruzain inh noDet inconclusive
COC(=O)Cn1c(=NC(=O)c2sc3ccccc3c2Cl)sc2cc(S(N)(=O)=O)ccc21	none
COc1ccccc1NC(=O)c1c(NC(=O)c2ccco2)sc2c1CCC2	Cruzain inh noDet 7.94µM
Cc1ccccc1CNC(=O)C(=O)NCC(c1ccco1)S(=O)(=O)c1cccs1 (stereo not given)	none
COc1ccc(S(=O)(=O)N2CCN(C)CC2)c2ccccc12	none
COc1ccc(-n2c(=O)c3ccccc3n(CC(=O)Nc3cc(C)on3)c2=O)cc1OC	none
CCn1c(CNC(=O)C23CC4CC(CC(C4)C2)C3)nnc1SCC(=O)Nc1nnc(C)s1	none
CSc1nsc(SC)c1C(=O)N1CCN(S(=O)(=O)c2ccc(C)cc2)C1C(C)C (stereo not given)	none
Cc1ccc2oc(-c3cc(NC(=O)/C=C/c4ccco4)ccc3Cl)nc2c1	Cruzain inh noDet inconclusive
COc1ccc(NC(=O)CSc2nc3ccccc3c3nc4ccccc4n23)cc1	none
N#Cc1c(/N=C/c2cc3ccccc3s2)sc2c1CCC2	Cruzain inh noDet 13µM
CCOc1ccc(N=c2oc3cc(O)ccc3cc2C(=O)NCC2CCCO2)cc1 (stereo not given)	Cruzain inh noDet 6.3µM
O=C(c1ccc2c(c1)N(Cc1cccc(Cl)c1)C(=O)c1ccccc1S2=O)N1CCN(c2cccc(C(F)(F)F)c2)CC1 (stereo not given)	Cruzain inh noDet 25µM
c1cncc(CSc2ncnc3nc[nH]c23)c1	none
COc1ccc(C2CC(=O)c3cc(-c4nc(-c5cccc([N+](=O)[O-])c5)cs4)c(=O)n(-c4ccc(OC)cc4)c3C2)cc1 (stereo not given)	none
O=C1c2ccccc2C(=O)N1CC(=O)N1c2ccccc2Sc2ccc(C(F)(F)F)cc21	Cruzain inh noDet inconclusive
O=C(c1ccc2c(c1)N(Cc1cccc(Cl)c1)C(=O)c1ccccc1S2(=O)=O)N1CCN(c2cccc(C(F)(F)F)c2)CC1	Cruzain inh noDet 5µM
CC[C@@H](C)[C@@H](C(=O)Nc1ccc(C)cc1)N1Cc2ccccc2C1=O	none
COc1cccc(NC(=O)CSc2nc3c([nH]c4ccccc43)c(=O)n2-c2cccc(Cl)c2)c1	none
O=C(CCN1C(=O)/C(=C\c2ccccc2Cl)SC1=S)N1CCN(c2ccccc2)CC1	Cruzain inh noDet 16µM
COc1ccccc1-n1c(SCC(=O)Nc2ccc(F)cc2)nc2c(c1=O)SCC2	none
COc1cc(SC#N)ccc1N=Cc1c(C)[nH]n(-c2ccc(C)c(C)c2)c1=O	none
OC(c1ccccc1)c1cccnc1 (stereo not given)	none
O=C(CCCN1C(=O)/C(=C/c2ccccc2Cl)SC1=S)Nc1ccccn1	Cruzain inh noDet inconclusive
COc1cccc(Nc2ncc3nc(CCc4ccccc4)c(=O)n(Cc4cccs4)c3n2)c1	Cruzain inh noDet 4µM
